Compound activity deposited in PubChem by several laboratories.
A selection: hits, their analogues and other compounds. The true share with any hit is near 3%.
PAFAH2 FP inh: inhibitors of human PAFAH2; Q99487; recombinant PAFAH2, FP-rhodamine activity probe, fluorescence polarization; inhibition, % at 3.39 µM; 0.99% of 340,000 active; AID 492956;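 active = inhibition above the mean over all tested compounds plus 3 SD, cut at about 30% in these data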;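 note: inhibitors block probe labeling of enzyme so polarization drops; 0% = enzyme with DMSO and 100% = wells lacking PAFAH2 protein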
PAFAH1B2 inh: inhibitors of human PAFAH1B2. inhibition, % at 3.39 µM. recombinant PAFAH1B2, FP-rhodamine activity probe, fluorescence polarization. P68402. 1.2% of 340,000 active. AID 492953;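 active = inhibition above the mean of all tested compounds plus 3 SD, cut at about 24% in these data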;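 note: 0% = enzyme with DMSO and 100% = wells lacking PAFAH1B2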
PAFAH1B3 FP inh: inhibitors of human PAFAH1B3; Q15102; recombinant PAFAH1B3, FP-rhodamine probe, fluorescence polarization; inhibition, % at 3.39 µM; 0.28% of 340,000 active; AID 492972;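 active = inhibition above the screen-wide average of all tested compounds plus 3 SD, cut at about 25% in these data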;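 note: 0% = enzyme with DMSO only and 100% = wells lacking PAFAH1B3 protein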
Target sequence (Q15102 whole entry, looked up): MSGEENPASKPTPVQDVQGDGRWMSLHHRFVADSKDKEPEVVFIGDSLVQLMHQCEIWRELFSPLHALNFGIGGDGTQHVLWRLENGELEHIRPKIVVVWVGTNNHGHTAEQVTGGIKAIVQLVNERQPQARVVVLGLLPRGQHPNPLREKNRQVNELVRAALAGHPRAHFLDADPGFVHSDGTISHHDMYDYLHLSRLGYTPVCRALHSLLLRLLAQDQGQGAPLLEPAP
pPAFAH inh: pPAFAH (human) enzyme inhibition; Q13093; recombinant pPAFAH, FP-rhodamine probe fluorescence polarization; inhibition, % at 3.39 µM; 1.5% of 330,000 active; AID 463082;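 active = inhibition above the mean inhibition across the screen plus 3 SD, cut at about 25% in these data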;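 note: inhibitors block binding of the rhodamine activity-based probe so polarization drops; 0% = enzyme with DMSO and 100% = wells lacking pPAFAH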
DAGLB inh: diacylglycerol lipase beta (human) inhibition; AID 504411; HEK293T DAGLB membrane lysate, EnzChek fluorogenic substrate; Q8NCG7; 0.059% of 340,000 active; inhibition, % at 5.17 µM; in the data active = inhibition above about 34%;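 note: 0% = enzyme with vehicle and 100% = wells lacking enzyme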
ATG4B inhibitor: inhibitors of human ATG4B cysteine protease. 0.51% of 340,000 active. ATG4B cleavage of LC3-PLA2, NBD-HPC fluorescence, 1 h. Q9Y4P1. inhibition, % at 8.33 µM; in the data active = inhibition above about 40%
PAFAH2 confirm: confirmation of human PAFAH2 inhibitors; shares compounds with PAFAH2 FP inh; recombinant PAFAH2, FP-rhodamine activity probe, fluorescence polarization; inhibition, % at 3.39 µM; 65% of 2,300 active; AID 493030;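 active = mean inhibition over three repeats above a set limit taken from the earlier primary screen, cut at about 30% in these data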;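 note: inhibitor blocks binding of rhodamine activity probe so polarization falls; 0% = enzyme with DMSO and 100% = wells lacking PAFAH2 protein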
DAGLB confirm: DAGLB (human) inhibition, confirmation screen. shares compounds with DAGLB inh. inhibition, % at 5.17 µM. HEK293T DAGLB membrane lysate, EnzChek fluorogenic substrate. AID 504445. 73% of 190 active;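 active = mean inhibition over triplicate wells above a set limit taken from the primary lipase screen, cut at about 34% in these data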;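 note: 0% = DAGLB with DMSO and 100% = wells lacking DAGLB enzyme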
ATG4B confirm: confirmation of human ATG4B inhibitors; shares compounds with ATG4B inhibitor; ATG4B protease fluorescent substrate cleavage assay; inhibition, % at 8.33 µM; 92% of 320 active; in the data active = inhibition above about 39%
PLA2 ctr: PLA2 (human) inhibition in ATG4B counter-screen; shares compounds with ATG4B inhibitor; purified PLA2, NBD-C6-HPC fluorescence, 45 min; inhibition, % at 8.33 µM; 66% of 1,600 active; in the data active = inhibition above about 50%
Target sequence (P04054 whole entry, looked up): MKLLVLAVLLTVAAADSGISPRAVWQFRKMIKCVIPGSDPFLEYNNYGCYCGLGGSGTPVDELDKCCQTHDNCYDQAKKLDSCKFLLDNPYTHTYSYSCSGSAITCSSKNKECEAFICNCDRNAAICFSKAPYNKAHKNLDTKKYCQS
* marks the source's active call; other numbers are inactive results; nt = not tested or not shown.

SMILES	PAFAH2 FP inh	PAFAH1B2 inh	PAFAH1B3 FP inh	pPAFAH inh	DAGLB inh	ATG4B inhibitor	PAFAH2 confirm	others
N[C@@H](Cc1cc(I)c(O)c(I)c1)C(=O)O	54*	15	17	-3	19	4	9
CCOc1cc(/C=C2\C(=O)N(c3nc(-c4ccc(Br)cc4)cs3)N=C2c2ccccc2)ccc1O	55*	2	15	41*	33	53*	45*	ATG4B confirm=66*;PLA2 ctr=47
NC(=O)Nc1ccc(C(=O)OCC(=O)NC2CCCCC2)cc1	81*	0	9	4	3	-6	80*
Cc1noc(C)c1COc1ccc(C(=O)OCC(=O)NC2CCCCC2C)cc1 (stereo not drawn)	77*	4	1	15	-5	-1	82*
O=C(CN1C(=O)NC(c2ccccc2)(c2ccccc2)C1=O)NC1CCCCC1	5	2	6	4	-1	-1	nt
CCOC(=O)c1c(C)[nH]c(C(=O)OC(C)C(=O)NC2(C#N)CCCCC2)c1C (stereo not drawn)	nt	nt	nt	nt	-24	nt	nt
COc1ccc(/C=C/C(=O)OCC(=O)Nc2ccc3c(c2)OCO3)cc1	70*	2	-2	8	-2	1	69*
CC(C)c1ccc(Nc2nnc(SCC(=O)NCC3CCCO3)s2)cc1 (stereo not drawn)	1	9	10	8	0	-9	nt
COc1ccc(CCC(=O)OCC(=O)N2CCN(S(=O)(=O)c3ccc(C)cc3C)CC2)cc1	5	4	-1	14	-3	-1	nt
O=C(COC(=O)Cc1ccc(F)cc1)NC1CCCCCC1	20	5	3	nt	0	-12	nt
COc1cc(NC(=O)Nc2cccc(Cl)c2)c(C(=O)O)cc1OC	32*	11	3	10	1	-7	22
COc1cc(OC)cc(-c2nnc(Nc3nc4c(F)cccc4s3)o2)c1	36*	11	13	24	2	57*	31*	ATG4B confirm=51*;PLA2 ctr=11
Cn1c(=O)cc(Nc2ccccc2)[nH]c1=O	-1	-2	1	-2	-1	-2	nt
O=c1oc(-c2ccccc2)nc2sc3c(c12)CCC3	72*	-3	8	10	-5	56*	74*	ATG4B confirm=72*;PLA2 ctr=19
O=C(C[n+]1ccccc1)N/N=C/c1c(F)cccc1Cl	-6	5	8	4	-2	-2	nt
Cc1nnc(SCC(=O)Nc2nccs2)n1N	7	-1	2	0	1	-9	nt
O=C(CSc1c2c(nc3ccccc13)CCCC2)NCc1ccco1	-3	2	6	-1	0	-4	nt
CCOC(=O)c1c(C)[nH]c(C)c1S(=O)(=O)NCc1cc(C)ccc1C	5	4	6	3	-3	-6	nt
COC(=O)C1=C(N)Oc2cc(C)[nH]c(=O)c2C1c1ccccc1OC (stereo not drawn)	-1	5	6	3	-2	2	nt
O=C(C[n+]1ccccn1)c1ccccc1	-1	-3	3	3	-1	-1	nt
O=C(OCc1nc2ccccc2c(=O)[nH]1)c1cccs1	42*	-5	1	2	-2	-8	29
CC(=O)C1=C(O)C(=O)N(c2cc(C(C)(C)C)on2)C1c1ccc(Br)cc1 (stereo not drawn)	34*	14	7	7	46*	-4	23	DAGLB confirm=42*
Cc1cc(NC(=O)COC(=O)C2CC2)ccc1Br	77*	-2	-3	14	1	-4	74*
